# Columns and labels:
# [1] = system: Human papillomavirus type 1a protein E7 (residues 44-93); experiment: small molecules binding HPV E7 44-93 – biochemical, small-molecule microarray, residues 44-93, 635 nm fluorescence, primary screen (AID 1108); conditions: fluorescence 635 nm, higher = more signal;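 further: E7 fragment applied at 1 µg/mL in TBST for 1 h at 4 C; score combines spot fluorescence with its signal to noise ratio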
# [2] = hepatitis C replication reporter changes, two-sided – Huh7 cells, luciferase reporter, HCV replication inhibitor project, primary screen (AID 1109); conditions: Huh7 HCV replicon luciferase reporter, 48 h; higher = more signal;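 further: huh7 hepatoma cells harbouring a luciferase neomycin HCV replicon reporter; luciferase luminescence as measure of HCV replicon replication; test concentration not given here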
# [3] = target: Left-right determination factor 2 (Homo sapiens) (UniProt O00292); experiment: small molecules binding LEFTY2 protein – biochemical, small-molecule microarray, 635 nm fluorescence scan, primary screen (AID 1110); conditions: higher = more signal
# Left-right determination factor 2 (Homo sapiens), sequence (O00292 whole entry, looked up): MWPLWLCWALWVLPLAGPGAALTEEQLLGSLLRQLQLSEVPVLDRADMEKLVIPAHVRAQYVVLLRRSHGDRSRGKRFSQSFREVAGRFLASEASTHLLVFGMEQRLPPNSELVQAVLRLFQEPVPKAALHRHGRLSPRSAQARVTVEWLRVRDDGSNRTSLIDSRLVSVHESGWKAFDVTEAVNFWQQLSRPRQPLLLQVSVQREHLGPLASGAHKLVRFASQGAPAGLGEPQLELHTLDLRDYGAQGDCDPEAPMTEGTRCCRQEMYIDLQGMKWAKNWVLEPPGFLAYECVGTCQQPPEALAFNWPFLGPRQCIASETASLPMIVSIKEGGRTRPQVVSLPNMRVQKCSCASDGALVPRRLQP
# [4] = target: Calmodulin-1 (Homo sapiens) (UniProt P0DP23); experiment: small molecules binding calmodulin-1 with EGTA – biochemical, small-molecule microarray, Cy5-labelled CALM1, profiling panel (AID 1111); conditions: Cy5-CALM1 binding fluorescence, higher = more signal;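 further: labelled calmodulin applied in Tris saline Tween buffer holding calcium plus EGTA and DTT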
# [5] = target: Calmodulin-1 (Homo sapiens) (UniProt P0DP23); experiment: small molecules binding Ca-loaded calmodulin-1 – biochemical, small-molecule microarray, Cy5-labelled CALM1, plus calcium, artefact control for SMM control-protein annotation, profiling panel (AID 1112); conditions: Cy5-CALM1 binding fluorescence, higher = more signal;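 further: score merges spot fluorescence with signal to noise from triplicate slides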
# [6] = probe aWnt5a binding to arrayed compounds – biochemical, biotinylated probe, 635/667 nm fluorescence, primary screen (AID 1113); conditions: small-molecule microarray, higher = more signal;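 further: score merges 667 nm fluorescence intensity with signal-to-noise per printed feature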
# [7] = probe aShh binding to arrayed compounds – biochemical, biotinylated probe, 635/667 nm fluorescence, primary screen (AID 1114); conditions: small-molecule microarray, higher = more signal;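 further: probe is biotin-labelled aShh protein from a stem cell growth factor screen; measures binding of labelled protein to compounds printed on the slide; score merges feature fluorescence at 667 nm with signal-to-noise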
# [8] = probe aNog binding to arrayed compounds – biochemical, biotinylated probe, 635/667 nm fluorescence, primary screen (AID 1115); conditions: small-molecule microarray, higher = more signal;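 further: probe is biotinylated aNog protein used at 0.15 µg/mL for 1 h at 4 C; z-score combines 667 nm fluorescence of each spot with its signal to noise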
# [9] = target: Torsin-1A-interacting protein 1 (Homo sapiens) (UniProt Q5JTV8); experiment: compound microarray binding of lysate hLAP1 – cell lysate, small-molecule microarray, COS7 lysate, 635/667 nm fluorescence, primary screen (AID 1116); conditions: 635 nm fluorescence, higher = more signal
# Torsin-1A-interacting protein 1 (Homo sapiens), sequence (Q5JTV8 whole entry, looked up): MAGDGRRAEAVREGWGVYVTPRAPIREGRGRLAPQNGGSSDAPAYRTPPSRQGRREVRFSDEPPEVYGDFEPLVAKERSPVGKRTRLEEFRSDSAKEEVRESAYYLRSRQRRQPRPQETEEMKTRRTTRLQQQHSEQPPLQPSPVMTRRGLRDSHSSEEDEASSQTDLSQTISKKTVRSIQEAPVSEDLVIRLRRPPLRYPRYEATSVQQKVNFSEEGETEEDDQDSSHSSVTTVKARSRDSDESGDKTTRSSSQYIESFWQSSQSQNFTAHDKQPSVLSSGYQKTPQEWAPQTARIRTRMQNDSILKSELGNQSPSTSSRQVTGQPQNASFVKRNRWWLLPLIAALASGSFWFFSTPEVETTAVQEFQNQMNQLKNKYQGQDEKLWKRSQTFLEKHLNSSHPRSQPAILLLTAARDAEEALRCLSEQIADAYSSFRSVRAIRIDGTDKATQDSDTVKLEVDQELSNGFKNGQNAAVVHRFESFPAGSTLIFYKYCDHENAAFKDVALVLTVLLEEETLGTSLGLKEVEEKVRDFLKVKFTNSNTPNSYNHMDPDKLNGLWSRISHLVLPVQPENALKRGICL
# [10] = target: Alpha-bungarotoxin (Bungarus multicinctus) (UniProt P60615); experiment: compounds binding labelled alpha-BTX control protein – biochemical, small-molecule microarray, Alexa647 label, 635/667 nm fluorescence, artefact control for SMM control protein annotation, profiling panel (AID 1117); conditions: alpha-BTX-A647 binding fluorescence, higher = more signal
# Alpha-bungarotoxin (Bungarus multicinctus), sequence (P60615 whole entry, looked up): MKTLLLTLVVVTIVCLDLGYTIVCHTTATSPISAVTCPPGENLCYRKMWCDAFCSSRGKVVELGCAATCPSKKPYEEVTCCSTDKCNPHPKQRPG
SMILES,composite z-score [1],z-score [2],composite z-score [3],composite z-score [4],composite z-score [5],composite z-score [6],composite z-score [7],composite z-score [8],composite z-score [9],composite z-score [10]
CC(C)(C)OC(=O)CC[C@@]1(C(=O)O)N=C(c2ccc(OCCCO)cc2)O[C@@H]1c1ccccc1,1.16,0.344,-0.499,0.357,0.145,0.0799,0.0611,0.955,0.117,1.54
C=C(COC)/C(=C/C[C@@H](OC(=O)c1ccncc1)c1ccc(OCCO)cc1)c1cnc2ccccc2c1,1.3,-1.59,1.12,0.695,-0.604,0.0151,-0.167,0.827,1.66,1.5
Cc1ccc(S[C@]2(C(=O)NC3CC3)CC(=O)N(Cc3ccccc3Cl)[C@@H]2c2ccc(CO)cc2I)cc1,1.45,-1.57,-0.355,0.156,-0.274,0.109,0.0062,-0.429,0.769,0.939
CN(C)C(=O)[C@@]1(Cc2ccccc2N=[N+]=[N-])COC(c2ccc(OCCCO)cc2)=N1,1,-1.69,-0.475,1.32,0.202,0.212,0.661,-1.05,1.04,1.55
COc1ccc(C#Cc2ccc3c(c2)[C@]2(C(=O)N3)[C@H](C(=O)N3CCc4cc(OC)c(OC)cc4C3)[C@H]3C(=O)O[C@H](c4ccccc4)[C@H](c4ccccc4)N3[C@@H]2c2ccc(O)cc2)cc1,1.38,-1.21,0.388,1.22,0.06,-0.122,-0.0243,0.272,0.0204,1.04
CN(C)CCCNC(=O)[C@@H]1c2ccccc2C(=O)N(Cc2ccc(OC(F)(F)F)cc2)[C@H]1c1ccc(CO)cc1,1.35,-2.08,-0.0765,-0.226,-0.919,0.0003,0.0278,-0.309,0.724,0.243
COCCOC(=O)N1C(=O)[C@@]2(c3cc(C#CC4(O)CCCCCC4)ccc31)[C@H](C(N)=O)[C@H]1C(=O)O[C@H](c3ccccc3)[C@H](c3ccccc3)N1[C@@H]2c1ccc(O)cc1,1.4,-1.39,0.556,0.36,-0.471,-0.0203,-0.206,0.225,0.0793,0.74
NC(=O)N1C(=O)C2C(C1=O)C1C=C(CCCO)C2C(c2cccs2)N1Cc1cc2c(cc1Br)OCO2 (stereo not given),0.183,0.199,-0.451,1.03,0.25,-0.0685,0.147,0.244,0.333,1.23
COc1ccc(NC(=O)O[C@H]2[C@H](OC(=O)Nc3ccc4c(c3)OCO4)[C@@H](OC(=O)Nc3ccc4c(c3)OCO4)[C@@H](OC)O[C@@H]2CO)cc1,1.38,-0.802,0.0093,1.88,-0.56,-0.0478,0.365,0.966,1.29,0.663
Cc1ccc(C(C)CC(O)C2C=CC3C(=O)N(c4ccccc4)C(=O)C3N2Nc2ccc(C(C)C)cc2)o1 (stereo not given),1.33,1.02,-0.0337,2.35,1.01,0.14,-0.043,0.0485,0.801,1.64
C[C@H]1C2=C3C(CC[C@H]4C(OCc5ccc(F)cc5C(F)(F)F)OC[C@](C)([C@@H]34)N(C(=O)OC(C)(C)C)C2)C2COC(=O)OCC21 (stereo not given in full),1.35,-1.84,-0.431,2.39,1.06,0.0232,0.26,-0.701,0.908,0.771
[N-]=[N+]=Nc1ccccc1[C@@H]1OC(c2ccc(OCCCO)cc2)=N[C@]1(CCS(=O)(=O)c1ccccc1)C(=O)NCCN1CCOCC1,1.47,-0.485,0.382,0.03,0.0093,0.0814,0.337,0.675,1.26,0.737
O=C1NC(=O)C2C1C=CC(C(O)c1ccc(Br)cc1)N2Nc1ccccn1 (stereo not given),-0.444,0.233,0.727,-0.156,-0.435,0.149,0.254,0.356,0.531,0.22

# From PubChem BioAssay
